Data from PubChem BioAssay (NCATS).
Several values for one entry are separate records, joined by “and”; a condition that tells them apart may be missing. Equal entries are not always repeated. Inconclusive results are not listed. Where a call stands in place of a potency, no number is given. Activity calls are given as the source filed them. Unless noted, calls come from the whole dose curve; as a rule, active = well fitted curve in the direction sought with a large enough effect in the repeat runs; inconclusive = weak or mixed curves; inactive = no such curve, though single readings can be large; an effect the other way counts as inactive or inconclusive.

What was measured:
[1] = biological target: Cytochrome P450 2D6 (Homo sapiens) (UniProt P10635); assay: Cytochrome P450 family 2 subfamily D member 6 (CYP2D6) small molecule antagonists: luciferase biochemical (cell-free) qHTS assay (AID 1645840); note: nearly all actives have a fitted effect of over 55% in size; note: potency is the fitted concentration of half-maximal effect
Sequence of Cytochrome P450 2D6 (Homo sapiens) (P10635 whole entry, looked up): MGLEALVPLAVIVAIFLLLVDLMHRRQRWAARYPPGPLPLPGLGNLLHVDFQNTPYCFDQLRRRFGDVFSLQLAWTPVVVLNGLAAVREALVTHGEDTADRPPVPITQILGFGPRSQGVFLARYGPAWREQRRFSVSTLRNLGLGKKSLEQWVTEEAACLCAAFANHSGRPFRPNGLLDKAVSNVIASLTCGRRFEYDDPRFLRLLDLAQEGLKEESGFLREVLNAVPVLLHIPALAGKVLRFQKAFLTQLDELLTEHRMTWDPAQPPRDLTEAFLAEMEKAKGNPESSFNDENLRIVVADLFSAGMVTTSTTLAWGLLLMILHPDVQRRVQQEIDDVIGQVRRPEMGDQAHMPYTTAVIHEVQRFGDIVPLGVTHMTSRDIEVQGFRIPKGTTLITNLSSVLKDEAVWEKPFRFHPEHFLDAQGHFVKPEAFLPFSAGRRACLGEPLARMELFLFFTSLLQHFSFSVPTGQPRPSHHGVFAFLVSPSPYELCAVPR
Method in brief: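 P450-Glo CYP2D6 system: proluciferin substrate converted by enzyme to luciferin, read by luminescence proportional to activity. Enzyme-substrate mix with compound 10 min at room temperature, then NADPH regeneration 1 h before detection reagent.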

[2] = biological target: Cytochrome P450 2C9 (Homo sapiens) (UniProt P11712); assay: Cytochrome P450 family 2 subfamily C member 9 (CYP2C9) small molecule antagonists: luciferase biochemical (cell-free) qHTS assay (AID 1645842); note: nearly all actives have a fitted effect of over 55% in size; note: potency is the fitted concentration of half-maximal effect
Sequence of Cytochrome P450 2C9 (Homo sapiens) (P11712 whole entry, looked up): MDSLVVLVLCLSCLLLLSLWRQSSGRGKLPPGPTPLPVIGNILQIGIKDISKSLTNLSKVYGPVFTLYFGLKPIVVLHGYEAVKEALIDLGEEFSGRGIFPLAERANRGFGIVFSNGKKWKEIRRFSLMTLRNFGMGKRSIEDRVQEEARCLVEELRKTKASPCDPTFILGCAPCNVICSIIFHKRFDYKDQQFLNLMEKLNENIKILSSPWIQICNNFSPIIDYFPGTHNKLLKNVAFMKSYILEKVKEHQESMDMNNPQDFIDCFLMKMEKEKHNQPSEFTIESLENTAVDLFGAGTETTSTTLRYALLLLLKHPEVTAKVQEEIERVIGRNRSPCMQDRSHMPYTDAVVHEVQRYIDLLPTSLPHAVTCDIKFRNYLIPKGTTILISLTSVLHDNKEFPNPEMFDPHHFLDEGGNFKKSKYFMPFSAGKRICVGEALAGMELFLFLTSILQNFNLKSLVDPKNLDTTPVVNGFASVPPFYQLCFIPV
Method in brief: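 P450-Glo CYP2C9 system: proluciferin substrate with enzyme in mix containing 0.4% BSA, 10 min at room temperature, then NADPH regeneration solution added and incubated 1 h at 37C. Detection reagent stopped reaction; luminescence read after 20 min as RLU.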

[3] = Primary qHTS for inhibitors of nuclear receptor binding SET domain protein 2 (NSD2) in an isogenic RCH-ACV NSD2 p.E1099K mutant (9B) (AID 1645876; active = well fitted curve in the direction sought with a large enough effect; an effect the other way counts as inactive or inconclusive; note: nearly all actives have a fitted effect of over 70% in size; note: potency is the fitted concentration of half-maximal effect)
[4] = biological target: Cytochrome P450 3A4 (Homo sapiens) (UniProt P08684); assay: Cytochrome P450 family 3 subfamily A member 4 (CYP3A4) small molecule antagonists: luciferase qHTS assay (AID 1645841); note: nearly all actives have a fitted effect of over 45% in size
Sequence of Cytochrome P450 3A4 (Homo sapiens) (P08684 whole entry, looked up): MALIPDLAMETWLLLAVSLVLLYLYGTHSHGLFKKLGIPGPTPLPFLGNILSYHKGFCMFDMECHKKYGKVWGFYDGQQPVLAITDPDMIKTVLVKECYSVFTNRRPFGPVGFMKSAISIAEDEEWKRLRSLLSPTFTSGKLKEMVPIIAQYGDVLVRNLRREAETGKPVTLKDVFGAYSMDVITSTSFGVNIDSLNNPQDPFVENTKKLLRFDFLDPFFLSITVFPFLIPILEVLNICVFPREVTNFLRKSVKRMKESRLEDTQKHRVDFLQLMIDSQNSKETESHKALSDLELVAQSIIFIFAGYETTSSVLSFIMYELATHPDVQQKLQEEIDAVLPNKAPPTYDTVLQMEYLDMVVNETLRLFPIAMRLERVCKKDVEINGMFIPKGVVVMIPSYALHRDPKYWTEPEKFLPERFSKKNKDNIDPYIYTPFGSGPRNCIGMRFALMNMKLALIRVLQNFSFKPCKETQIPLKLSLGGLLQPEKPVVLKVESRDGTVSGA
Method in brief: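 Luminescent CYP3A4 activity readout: compounds plus enzyme-substrate mix 10 min at room temperature, reaction started with NADPH regenerating system for 1 h, stopped with detection reagent, read after 20 min. Ketoconazole served as control.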

[5] = Primary qHTS for inhibitors of nuclear receptor binding SET domain protein 2 (NSD2) in an RCH-ACV wild type WT cells (2C) (AID 1645877; active = well fitted curve in the direction sought with a large enough effect; an effect the other way counts as inactive or inconclusive; note: nearly all actives have a fitted effect of over 70% in size; note: potency is the fitted concentration of half-maximal effect)

| SMILES | Potency [1] | Potency [2] | Potency [3] | Potency [4] | Potency [5] |
| --- | --- | --- | --- | --- | --- |
| O=C(COc1ccc(Cl)cc1)NC1CCC(NC(=O)COc2ccc(Cl)cc2)CC1 (centres undefined) | inactive | inactive | inactive | – | – |
| CNc1nc(Nc2cnn([C@H]3CCN(C4COC4)C[C@@H]3F)c2Cl)ncc1C(F)(F)F | inactive | 2.68 µM (active) | – | inactive | – |
| Cc1[nH]cnc1C1CCN(c2nc3cccc4c3n2CCC4=O)CC1 | 9.52 µM (active) | 9.52 µM (active) | inactive | – | inactive |
| COc1ccc2cc(OCC3(C(=O)O)CN(C(=O)c4ccc(F)cc4)C3)ccc2c1 | inactive | 16.9 µM (active) | inactive | – | inactive |
| C=C1CC[C@@H]2[C@](C)(CO)[C@H](O)CC[C@@]2(C)[C@@H]1C/C=C1/C(=O)OC[C@H]1O | inactive | inactive | 8.33 µM (active) | – | 7.42 µM (active) |
| CCNC(=O)[C@H]1O[C@H](n2cnc3c(NCC(c4ccccc4)c4ccccc4)nc(C(=O)NCCNC(=O)NC4CCN(c5ccccn5)CC4)nc32)[C@H](O)[C@@H]1O | 23.9 µM (active) | 3.79 µM (active) | inactive | – | inactive |
| CO[C@@H]1COCC[C@@H]1N[C@@H]1CC[C@@](C(=O)N2CCc3ncc(C(F)(F)F)cc3C2)(C(C)C)C1 | 16.9 µM (active) | inactive | inactive | – | inactive |
| FC(F)(F)c1cc(C(F)(F)F)c2ccc3nc(-c4nnco4)cn3c2n1 | inactive | inactive | inactive | – | inactive |
| CCn1c2ccccc2c2cc(CNC)ccc21 | 9.52 µM (active) | inactive | 23 µM (active) | – | 23 µM (active) |
| COc1ccc([C@@H]2N[C@H](C(=O)O)Cc3c2[nH]c2ccccc32)cc1CN1CCN(c2ccccc2F)CC1 | 13.5 µM (active) | inactive | inactive | – | inactive |
| C[C@@H](Nc1cc(NS(=O)(=O)N2CCC2)nc(SCc2cccc(F)c2F)n1)[C@@H](O)CO | inactive | inactive | inactive | – | inactive |
| CC1(C)C(=O)C(C)(C)c2cc(C(=O)Nc3ccc(C(=O)O)cc3)ccc21 | inactive | inactive | inactive | – | inactive |
| CCC(=O)N[C@@H]1Cc2ccccc2[C@H](c2ccccc2)C1 | 9.52 µM (active) | 3.01 µM (active) | inactive | – | inactive |
| CC(=O)N1CCN(NC(=O)c2ccc(F)cc2)CC1 | inactive | inactive | inactive | – | inactive |
| CNC(=O)Nc1ccc(OC)c(NC(=O)NC(=O)c2cc(F)c(F)cc2Cl)c1 | inactive | inactive | inactive | – | inactive |
| O=C(c1ccccn1)c1cnn2c(-c3ccncc3)ccnc12 | 13.5 µM (active) | 12 µM (active) | inactive | – | inactive |
| CCc1c(CC(N)=O)c2cc(OCCCP(=O)(O)O)ccc2n1Cc1ccccc1 | inactive | inactive | inactive | – | inactive |
| CCOC(=O)c1c(C)nn(-c2cccc([N+](=O)[O-])c2)c1C | 8.49 µM (active) | 1.07 µM (active) | inactive | – | inactive |
| Cc1ccc(C(=O)Nc2ccc(Oc3cc4cnn(C)c4cc3-c3cn[nH]c3)c(F)c2)c(=O)n1-c1ccc(F)cc1 | inactive | 2.68 µM (active) | 2.9 µM (active) and 5.9 µM (active) | – | 2.9 µM (active) and 3.72 µM (active) |
| Cc1nn(C)c(COc2ccc(N3CCN(S(=O)(=O)N(C)C)CC3)cc2)c1-c1cccc2c(CCCOc3cccc4ccccc34)c(C(=O)O)n(CCN3CCOCC3)c12 | inactive | 13.5 µM (active) | inactive | – | inactive |
| CC1(C)OC(=O)C(OCC2CC2)=C1c1ccc(S(C)(=O)=O)cc1 | inactive | 13.5 µM (active) | inactive | – | inactive |
| Cc1cc(C)c(S(=O)(=O)N(Cc2ccc(-c3cccc(S(C)(=O)=O)c3)cc2)Cc2ccc(C(F)(F)F)o2)c(C)c1 | inactive | 0.268 µM (active) | inactive | – | inactive |
| CCn1nnnc1NCc1ccc(C(C)C)cc1 | inactive | 7.56 µM (active) | inactive | – | inactive |
| CN(C)c1cccc(-c2c3c(=O)n(-c4ccccc4Cl)[nH]c3cc(=O)n2C)c1 | inactive | 5.35 µM (active) | inactive | – | inactive |
